{
  "source": "PubChem BioAssay AID1014",
  "about": "(NMMLSC, 2008)",
  "experiment": "blockers of bacterial quorum-sensing reporter fluorescence – flow cytometry, SAR analogs, SAR follow-up (AID 1014);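 further: Staphylococcus aureus RN6390 with RNAIII-GFP reporter stimulated by AIP; bacteria incubated with compound for 3 hours at 37 °C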",
  "conditions": "at 20 µM, stronger effect = higher value; inhibition of percent positive cells: measured here: percent reporter-positive cells",
  "note": "The source made the active and inactive calls. No stated cut-off is given here; in the data, active means inhibition of mean fluorescence above about 33%; inactive means the rest.",
  "data": [
    {"smiles": "CCOC(=O)c1c(-c2ccc(OC)cc2)oc2ccc(O)cc12", "values": [
      {"measurement": "inhibition of mean fluorescence", "value": "-20.8% (inactive)"},
      {"measurement": "inhibition of percent positive cells", "value": 0.1, "unit": "%"}
    ]},
    {"smiles": "COc1cccc(C(=O)NCC(c2cccnc2)N2CCN(c3ccc(F)cc3)CC2)c1", "note": "(stereo not drawn)", "values": [
      {"measurement": "inhibition of mean fluorescence", "value": "8.6% (inactive)"},
      {"measurement": "inhibition of percent positive cells", "value": 0, "unit": "%"}
    ]},
    {"smiles": "Cc1cccc(Nc2c(F)c(F)c(F)c(F)c2C(=O)O)c1", "values": [
      {"measurement": "inhibition of mean fluorescence", "value": "-16.8% (inactive)"},
      {"measurement": "inhibition of percent positive cells", "value": -0.2, "unit": "%"}
    ]},
    {"smiles": "COc1c(F)c(F)c(C(=O)O)c(Nc2ccc(C)cc2)c1F", "values": [
      {"measurement": "inhibition of mean fluorescence", "value": "9.1% (inactive)"},
      {"measurement": "inhibition of percent positive cells", "value": -1.6, "unit": "%"}
    ]},
    {"smiles": "Cc1nnc(N2CCCC(C(=O)Nc3ccc4c(c3)OCO4)C2)c2nn(-c3ccccc3)c(C)c12", "note": "(stereo not drawn)", "values": [
      {"measurement": "inhibition of mean fluorescence", "value": "-10.1% (inactive)"},
      {"measurement": "inhibition of percent positive cells", "value": 0, "unit": "%"}
    ]},
    {"smiles": "COc1ccc(C(=O)c2coc3ccc(O)cc23)cc1", "values": [
      {"measurement": "inhibition of mean fluorescence", "value": "5% (inactive)"},
      {"measurement": "inhibition of percent positive cells", "value": 0.8, "unit": "%"}
    ]},
    {"smiles": "O=C(NCC(c1cccnc1)N1CCN(c2ccc(F)cc2)CC1)C1CCCCC1", "note": "(stereo not drawn)", "values": [
      {"measurement": "inhibition of mean fluorescence", "value": "-37% (inactive)"},
      {"measurement": "inhibition of percent positive cells", "value": 0.5, "unit": "%"}
    ]},
    {"smiles": "COc1ccc(Nc2nc3c(S(=O)(=O)c4ccc(F)cc4)nnn3c3ccccc23)cc1", "values": [
      {"measurement": "inhibition of mean fluorescence", "value": "-28.2% (inactive)"},
      {"measurement": "inhibition of percent positive cells", "value": -1.1, "unit": "%"}
    ]},
    {"smiles": "O=C(NCC(c1cccnc1)N1CCN(c2ccccc2)CC1)c1ccc(F)cc1", "note": "(stereo not drawn)", "values": [
      {"measurement": "inhibition of mean fluorescence", "value": "-24.9% (inactive)"},
      {"measurement": "inhibition of percent positive cells", "value": -0.8, "unit": "%"}
    ]},
    {"smiles": "O=C(NCC(c1cccnc1)N1CCN(c2ccccc2F)CC1)C1CC1", "note": "(stereo not drawn)", "values": [
      {"measurement": "inhibition of mean fluorescence", "value": "-8.8% (inactive)"},
      {"measurement": "inhibition of percent positive cells", "value": -0.7, "unit": "%"}
    ]},
    {"smiles": "CC(C)(C)c1ccc(S(=O)(=O)c2nnn3c2nc(Nc2ccccc2)c2ccccc23)cc1", "values": [
      {"measurement": "inhibition of mean fluorescence", "value": "-15.5% (inactive)"},
      {"measurement": "inhibition of percent positive cells", "value": -0.9, "unit": "%"}
    ]},
    {"smiles": "CCc1ccc(Nc2nc3c(S(=O)(=O)c4ccc(C(C)C)cc4)nnn3c3ccccc23)cc1", "values": [
      {"measurement": "inhibition of mean fluorescence", "value": "6.9% (inactive)"},
      {"measurement": "inhibition of percent positive cells", "value": -1.1, "unit": "%"}
    ]},
    {"smiles": "O=C(Nc1ccc2c(c1)OCO2)C1CCCN(C(=O)c2cnn(-c3ccccc3)c2-n2cccc2)C1", "note": "(stereo not drawn)", "values": [
      {"measurement": "inhibition of mean fluorescence", "value": "-23.9% (inactive)"},
      {"measurement": "inhibition of percent positive cells", "value": 0.1, "unit": "%"}
    ]},
    {"smiles": "Cc1ccc(S(=O)(=O)c2nnn3c2nc(Nc2ccc(Oc4ccccc4)cc2)c2ccccc23)cc1", "values": [
      {"measurement": "inhibition of mean fluorescence", "value": "-5% (inactive)"},
      {"measurement": "inhibition of percent positive cells", "value": 0, "unit": "%"}
    ]},
    {"smiles": "CC1CCN(C(=O)c2oc3ccccc3c2NC(=O)c2ccc3c(c2)OCO3)CC1", "values": [
      {"measurement": "inhibition of mean fluorescence", "value": "25.2% (inactive)"},
      {"measurement": "inhibition of percent positive cells", "value": -0.2, "unit": "%"}
    ]},
    {"smiles": "O=C(NC1CCCC1)C(c1cc2c(cc1[N+](=O)[O-])OCO2)N1CCC(Cc2ccccc2)CC1", "note": "(stereo not drawn)", "values": [
      {"measurement": "inhibition of mean fluorescence", "value": "4.9% (inactive)"},
      {"measurement": "inhibition of percent positive cells", "value": -0.6, "unit": "%"}
    ]},
    {"smiles": "Cc1cccc(Nc2nc3c(S(=O)(=O)c4ccccc4)nnn3c3ccccc23)c1", "values": [
      {"measurement": "inhibition of mean fluorescence", "value": "3.1% (inactive)"},
      {"measurement": "inhibition of percent positive cells", "value": 0.2, "unit": "%"}
    ]},
    {"smiles": "COc1ccc(N2CCN(C(CNC(=O)c3ccccc3F)c3cccnc3)CC2)cc1", "note": "(stereo not drawn)", "values": [
      {"measurement": "inhibition of mean fluorescence", "value": "-65.6% (inactive)"},
      {"measurement": "inhibition of percent positive cells", "value": -1.1, "unit": "%"}
    ]},
    {"smiles": "O=C(NCC(c1cccnc1)N1CCc2ccccc21)c1cccc(F)c1", "note": "(stereo not drawn)", "values": [
      {"measurement": "inhibition of mean fluorescence", "value": "6.5% (inactive)"},
      {"measurement": "inhibition of percent positive cells", "value": -2, "unit": "%"}
    ]},
    {"smiles": "O=C(NCCN1CCN(c2ccccc2)CC1)c1ccccc1F", "values": [
      {"measurement": "inhibition of mean fluorescence", "value": "-12.3% (inactive)"},
      {"measurement": "inhibition of percent positive cells", "value": -1.5, "unit": "%"}
    ]},
    {"smiles": "CC(=O)Nc1ccc(Nc2nc3c(S(=O)(=O)c4ccc(C(C)C)cc4)nnn3c3ccccc23)cc1", "values": [
      {"measurement": "inhibition of mean fluorescence", "value": "13.8% (inactive)"},
      {"measurement": "inhibition of percent positive cells", "value": 0.4, "unit": "%"}
    ]},
    {"smiles": "O=C(O)c1sc2ccccc2c1Nc1ccccc1", "values": [
      {"measurement": "inhibition of mean fluorescence", "value": "-2.8% (inactive)"},
      {"measurement": "inhibition of percent positive cells", "value": 0.6, "unit": "%"}
    ]},
    {"smiles": "COc1ccc(Nc2nc3c(S(=O)(=O)c4ccccc4)nnn3c3ccsc23)cc1", "values": [
      {"measurement": "inhibition of mean fluorescence", "value": "-41.7% (inactive)"},
      {"measurement": "inhibition of percent positive cells", "value": 0.3, "unit": "%"}
    ]},
    {"smiles": "COc1cccc(C(=O)NCC(c2cccnc2)N2CCN(c3ccccc3F)CC2)c1", "note": "(stereo not drawn)", "values": [
      {"measurement": "inhibition of mean fluorescence", "value": "7% (inactive)"},
      {"measurement": "inhibition of percent positive cells", "value": -1.4, "unit": "%"}
    ]}
  ]
}
